Assay [1] is described as follows: A549 cell viability effects, profiling panel, calcein-AM fluorescence, 48 h, basal (AID 1162). Further: test concentration not given here. The following applies: higher = more signal.
Assay [2] in a line: adipocyte viability effects, profiling panel, cell-based, 3T3-L1 adipocytes, calcein-AM fluorescence, 48 h, basal (AID 1163). Further: test concentration not given here. To be noted: 3T3-L1 adipocytes viability, higher = more signal.
The nature of assay [3]: HepG2 cell viability effects, profiling panel, calcein-AM fluorescence, 48 h, basal (AID 1164). Further: test concentration not given here. The following applies: higher = more signal.
A short description of assay [4]: MM1S cell viability effects, profiling panel, calcein-AM fluorescence, 48 h, basal (AID 1165).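 Further: viability of MM1S multiple myeloma cells under basal unstimulated conditions; test concentration not given here.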 The following applies: higher = more signal.
Assay [5] is described as follows: basal RPMI8226 viability, no added stimulus, profiling panel, cell-based, calcein-AM fluorescence, 48 h, PK04 Diversity Set (AID 1166).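 Further: cells grown under basal conditions without added stimulus; test concentration not given here.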 To be noted: RPMI8226 myeloma viability, higher = more signal.
Assay [6] can be described thus: basal HepG2 mitochondrial membrane potential changes, profiling panel, cell-based, JC-1 fluorescence, 24 h, 100 nL compound (AID 1167). Further: test concentration not given here. To be noted: higher = more signal.
A short description of assay [7]: basal 3T3-L1 adipocyte mitochondrial potential changes, profiling panel, cell-based, JC-1 fluorescence, 3T3-L1 adipocytes, 24 h, 100 nL compound (AID 1168). Further: test concentration not given here. The following applies: JC-1 mitochondrial fluorescence, higher = more signal, called active from +8 up or from −8 down.
Assay [8] is described as follows: basal RPMI8226 mitochondrial membrane potential changes, profiling panel, cell-based, JC-1 fluorescence, 24 h, 100 nL compound (AID 1169). Further: test concentration not given here. The following applies: RPMI8226 myeloma, JC-1 mitochondrial potential fluorescence, higher = more signal.
The nature of assay [9]: basal MM1S mitochondrial membrane potential changes, profiling panel, cell-based, JC-1 fluorescence, 24 h, 100 nL compound (AID 1170). Further: test concentration not given here. To be noted: higher = more signal.
A short description of assay [10]: A549 lung cancer cell viability effects, profiling panel, resazurin fluorescence, 24 h, PK04 Diversity Set (AID 1171). Further: test concentration not given here. To be noted: higher = more signal, called active from +8 up or from −8 down.
A short description of assay [11]: HepG2 liver cancer cell viability effects, profiling panel, resazurin fluorescence, 24 h, PK04 Diversity Set (AID 1172). Further: test concentration not given here. To be noted: higher = more signal.
Assay [12] is described as follows: basal S. cerevisiae growth modulation, no modifier, primary screen, OD600, strain BY4716, 24 h, basal condition (AID 1173). To be noted: OD600, 24 h, higher = more signal, called active from +8 up or from −8 down.
Assay [13] can be described thus: MM1S myeloma cell viability, profiling panel, resazurin fluorescence, basal, 24 h, PK04 Diversity Set (AID 1174).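 Further: MM1S multiple myeloma cell line; test concentration not given here.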 To be noted: higher = more signal, called active from +8 up or from −8 down. (In general: The colour change of resazurin is a common sign of viable cells or microbes.)
Assay [14] concerns the target Dihydroorotate dehydrogenase (quinone), mitochondrial (Plasmodium falciparum (isolate 3D7)) (UniProt Q08210). Kind of assay: PfDHODH enzyme inhibitors, primary screen, biochemical, C-terminal His tag, absorbance 600 nm (AID 1175).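 Further: recombinant parasite enzyme with a five histidine tag at its C terminus; test concentration not given here.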 To be noted: DCIP absorbance 600 nm, higher = more signal, called active from +8 up or from −8 down.
The nature of assay [15]: P. aeruginosa biofilm formation inhibitors, primary screen, strain PAO1, LB-PBS medium, absorbance 600 nm (AID 1176). Further: test concentration not given here. To be noted: P. aeruginosa PAO1 growth/biofilm, A600, 12 h; higher = more signal.
The nature of assay [16]: S. cerevisiae RM11-1a growth modifiers, primary screen, strain RM11-1a, OD600, basal, 24 h (AID 1177).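 Further: cultures grown under basal conditions with no added stressor; test concentration not given here.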 To be noted: OD600, 24 h, higher = more signal, called active from +8 up or from −8 down.
The nature of assay [17]: E. coli acrAB mutant growth effects, primary screen, E. coli filamentation inducers, strain DRC39, OD650, 24 h (AID 1178).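 Further: growth measured as culture turbidity by optical density at 650 nm; test concentration not given here.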 The following applies: higher = more signal, called active from +8 up or from −8 down.
Assay [18] can be described thus: E. coli acrAB mutant growth effects, primary screen, E. coli filamentation inducers, strain DRC39, OD650, 48 h (AID 1179).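 Further: screen aims at cell division blockers that make cells filament.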 The following applies: E. coli DRC39 delta-acrAB growth, higher = more signal, called active from +8 up or from −8 down.
A short description of assay [19]: RPMI8226 myeloma cell viability, profiling panel, resazurin fluorescence, basal, 24 h, PK04 Diversity Set (AID 1180).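 Further: RPMI8826 multiple myeloma cell line at 5000 cells per well; test concentration not given here.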 The following applies: higher = more signal.
For assay [20], the target named is E3 ubiquitin-protein ligase XIAP (Homo sapiens) (UniProt P98170). Kind of assay: XIAP binders, primary screen, biophysical, small-molecule microarray, fluorescence 635 nm (AID 1181).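 Further: score merges 667 nm emission and signal to noise over triplicate slides.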 The following applies: small-molecule microarray binding, higher = more signal.

Structures are written as SMILES. The source made the active and inactive calls. Unless noted, how the calls were made is not given here.

Dihydroorotate dehydrogenase (quinone), mitochondrial (Plasmodium falciparum (isolate 3D7)), sequence (Q08210 whole entry, looked up): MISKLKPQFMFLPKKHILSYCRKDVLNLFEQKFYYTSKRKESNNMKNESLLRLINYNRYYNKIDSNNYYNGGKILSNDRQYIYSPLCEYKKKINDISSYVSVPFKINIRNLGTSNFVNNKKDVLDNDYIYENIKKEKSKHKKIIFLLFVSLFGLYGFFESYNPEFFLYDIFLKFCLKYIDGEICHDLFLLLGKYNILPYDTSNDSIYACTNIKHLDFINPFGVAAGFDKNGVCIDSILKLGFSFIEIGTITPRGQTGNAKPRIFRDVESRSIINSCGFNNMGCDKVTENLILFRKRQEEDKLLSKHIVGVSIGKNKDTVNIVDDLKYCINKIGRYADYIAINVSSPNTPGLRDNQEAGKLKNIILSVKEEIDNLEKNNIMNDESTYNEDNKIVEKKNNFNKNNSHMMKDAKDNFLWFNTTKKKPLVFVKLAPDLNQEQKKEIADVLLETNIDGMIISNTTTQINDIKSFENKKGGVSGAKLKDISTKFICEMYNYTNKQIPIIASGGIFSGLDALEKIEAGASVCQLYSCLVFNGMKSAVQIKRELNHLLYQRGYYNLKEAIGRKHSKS
E3 ubiquitin-protein ligase XIAP (Homo sapiens), sequence (P98170 whole entry, looked up): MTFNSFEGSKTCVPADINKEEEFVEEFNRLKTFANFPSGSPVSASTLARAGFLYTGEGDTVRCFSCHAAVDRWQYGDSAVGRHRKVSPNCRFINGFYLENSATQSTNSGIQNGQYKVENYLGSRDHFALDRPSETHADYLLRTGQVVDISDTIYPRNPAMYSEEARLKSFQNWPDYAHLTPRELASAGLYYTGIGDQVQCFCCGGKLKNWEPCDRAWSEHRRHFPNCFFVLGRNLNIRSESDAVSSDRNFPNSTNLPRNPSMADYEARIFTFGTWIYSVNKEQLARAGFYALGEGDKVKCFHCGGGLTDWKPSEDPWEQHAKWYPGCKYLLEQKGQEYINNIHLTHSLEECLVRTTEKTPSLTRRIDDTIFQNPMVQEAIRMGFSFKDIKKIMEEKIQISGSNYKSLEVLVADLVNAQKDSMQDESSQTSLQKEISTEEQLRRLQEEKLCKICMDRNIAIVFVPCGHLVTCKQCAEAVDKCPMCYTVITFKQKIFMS

On to `C=CC[C@@H](OC(=O)Nc1ccc(OC)cc1)c1ccc(O)c(F)c1`, for which the z-score is -1.78 in assay [1]; 0.379 in assay [2]; -2.39 in [3]; -2.15 in [4]; -2.51 in assay [5]; -3.67 in assay [6]. In addition, the z-score in assay [7] is -1.37 (inactive); in [8] it was 0.122; in assay [9], -1.07; in [10], -0.747 (inactive); in assay [11], -1.33; in assay [12], -16.3 (active). For the same molecule, the z-score in [13] was -1.32 (inactive); in assay [15], 0.79 (inactive); in assay [16], -22 (active); in assay [17], 0.924 (inactive); in assay [18], 0.41 (inactive); in assay [19], -0.895. Moreover, the composite z-score in [14] is -2.55 (inactive); in assay [20], -0.0441.

In the case of `CCOC(=O)C[C@H]1[C@H](OC(=O)c2cc3ccccc3oc2=O)[C@@H](NC(=O)c2ccc3ccccc3n2)c2cc(OCCCO)ccc2N1C(=O)Cc1ccc(OC)cc1`, the z-score is 0.308 in [1]; 0.499 in assay [2]; -0.355 in [3]; 0.765 in [4]; -0.946 in assay [5]; 0.492 in [6]. Besides, the z-score in assay [7] was -0.362 (inactive); in assay [8], 0.498; in [9], -0.423; in [10] it was 0.711 (inactive); in assay [11], 1.16; in assay [12] it was -0.105 (inactive). Further, the z-score was -0.76 (inactive) in assay [13]; -1 (inactive) in [15]; 0.796 (inactive) in assay [16]; 0.662 (inactive) in assay [17]; 0.0535 (inactive) in assay [18]; -0.284 in assay [19]. Also, the composite z-score in [14] is -0.543 (inactive); in [20] it was -0.173.

Consider `C=CCC(OC(C)=O)[C@@H]1[C@@H](N(Cc2ccc(-c3ccccc3)cc2)C(=O)c2ccc(-c3ccccc3)cc2)c2cc(OCCCO)ccc2N1C(=O)c1ccc2ccccc2c1` (stereo not given in full), for which the z-score was -0.77 in assay [1]; 0.676 in assay [2]; 0.313 in assay [3]; -0.531 in assay [4]; -0.685 in assay [5]; 1.42 in assay [6]. The z-score is -0.645 (inactive) in assay [7]; 0.795 in assay [8]; 0.563 in assay [9]; 0.204 (inactive) in assay [10]; -0.723 in assay [11]; 0.416 (inactive) in [12]. The z-score is 0.149 (inactive) in assay [13]; 0.35 (inactive) in [15]; -0.583 (inactive) in assay [16]; -0.91 (inactive) in assay [17]; -0.756 (inactive) in assay [18]; -0.205 in [19]. For the same molecule, the results for the composite z-score in assay [14] and in [20] were -0.746 (inactive) and 0.0423, respectively.

Regarding `[N-]=[N+]=Nc1ccccc1C[C@]1(C(=O)O)COC(c2ccc(OCCCO)cc2)=N1`, the z-score in [1] was -0.118; in assay [2], 0.909; in assay [3], 0.215; in assay [4] it was -0.0932; in assay [5], -0.747; in [6] it was -0.253. The z-score is -1.19 (inactive) in assay [7]; -0.329 in [8]; 0.529 in assay [9]; -0.98 (inactive) in [10]; -0.365 in assay [11]; -0.231 (inactive) in assay [12]. Besides, the z-score in assay [13] is 0.037 (inactive); in assay [15], 0.0254 (inactive); in assay [16] it was 0.212 (inactive); in [17], 0.438 (inactive); in assay [18], -0.8 (inactive); in assay [19], 0.404. Also, the composite z-score in assay [14] is 1.04 (inactive); in assay [20] it was 0.245.

`O=C1O[C@H](c2ccccc2)[C@H](c2ccccc2)N2[C@H]1[C@@H](C(=O)O)[C@]1(C(=O)Nc3ccc(C#CCCO)cc31)[C@H]2c1ccccc1OCCO`: the z-score in [1] is -0.0678; in assay [2], 1.32; in assay [3], -0.187; in assay [4], 0.0409; in assay [5], -0.353; in assay [6], -0.892. Moreover, the z-score in assay [7] is -0.426 (inactive); in assay [8], -0.616; in assay [9], 0.884; in [10] it was -0.0294 (inactive); in assay [11], -0.732; in [12], -0.498 (inactive). The z-score in assay [13] is 0.716 (inactive); in assay [15], 0.573 (inactive); in [16], 0.626 (inactive); in assay [17] it was -0.88 (inactive); in assay [18], -1.22 (inactive); in [19], 1.5. The composite z-score in [14] was -0.408 (inactive); in assay [20] it was 0.177.

In the case of `CCCC[C@@H](O)C1=C(COC)C[C@H]2C(=O)N(C)C(=O)[C@H]2[C@H]1CO`, the z-score is 1.28 in assay [1]; 1.13 in assay [2]; 1.48 in assay [3]; -0.211 in assay [4]; 0.536 in assay [5]; 1.23 in assay [6]. Besides, the z-score was -0.987 (inactive) in assay [7]; 0.335 in assay [8]; -1.98 in assay [9]; 0.368 (inactive) in [10]; 0.798 in assay [11]; -3.7 (inactive) in assay [12]. In addition, the z-score in assay [13] is -0.264 (inactive); in assay [15] it was 1.04 (inactive); in assay [16] it was -2.16 (inactive); in assay [17], 2.43 (inactive); in assay [18], 0.964 (inactive); in assay [19], 1.3. Besides, the values for the composite z-score in assay [14] and in [20] were -1.43 (inactive) and -0.109, respectively.

With `CCOC(=O)C[C@H]1[C@H](OC(=O)c2cc3ccccc3oc2=O)[C@@H](NC(=O)CC(C)C)c2cc(OCCCO)ccc2N1C(=O)c1ccc2ccccc2n1`, the z-score in [1] is -0.326; in [2], -0.166; in assay [3], 0.311; in [4] it was -0.18; in [5], 0.156; in assay [6] it was -0.858. The z-score in [7] was -0.415 (inactive); in assay [8], -0.272; in [9], -0.692; in assay [10], -0.103 (inactive); in assay [11] it was -0.792; in [12], 0.738 (inactive). Besides, the z-score in [13] is -0.043 (inactive); in [15], 0.555 (inactive); in [16], 1.44 (inactive); in assay [17] it was -0.463 (inactive); in [18], -0.416 (inactive); in assay [19], -0.493. Further, the composite z-score in assay [14] is 0.544 (inactive); in assay [20], -0.102.

With `Cc1cc(C)c(C(O)C2C=CC3C(=O)N(c4ccccc4)C(=O)C3N2Nc2ccccc2F)c(C)c1` (stereo not given), the z-score in assay [1] was -0.472; in assay [2], -0.89; in assay [3] it was -0.631; in assay [4] it was -1.57; in assay [5] it was 0.48; in assay [6], -1.84. The z-score in assay [7] was -0.709 (inactive); in [8], -0.15; in assay [9] it was 1.01; in assay [10] it was 1.61 (inactive); in assay [11], 0.485; in assay [12], 2.01 (inactive). For the same molecule, the z-score in assay [13] is -0.371 (inactive); in assay [15] it was 0.971 (inactive); in [16], 1.56 (inactive); in [17], -0.47 (inactive); in assay [18], -0.439 (inactive); in assay [19], -0.527. Besides, the composite z-score in [14] is 1.03 (inactive); in assay [20], 0.127.

The record behind these values is PubChem BioAssay.
